POLH inh = inhibitors of human DNA polymerase eta. Q9Y253. recombinant Pol eta, fluorescent DNA replication assay. Potency, µM (series often up to 114 µM), without a hit: top-dose activity change, negative = inhibition, most hits filed as inhibitors. actives 1.2% (n = 390,000). AID 588591; also: potency is read from the fitted curve at half-maximal effect; % is scaled to controls: 0 for no effect and ±100 for the full control effect
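Fluorescent replication assay: 50 nM final substrate added after a 15 min room-temperature compound preincubation with 10 nM enzyme. Signal taken at 0 min and again at 10 min.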
PI5P4K alpha inh = inhibitors of human PI5P4K alpha. P48426. PI5P4Kalpha enzyme, ADP-Glo luminescence, 60 min; stronger effect = lower value. max response, %. actives 1.2% (n = 330,000); active = max response of -50% or lower; inconclusive = between -30% and -50%; inactive = -30% or higher; also: value at the top dose of about 77 µM; % is scaled to controls: 0 for no effect and ±100 for the full control effect
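Reactions run in 0.038 M HEPES pH 7.4, 0.28 mM EGTA, 0.1% CHAPS and 5% DMSO, with PI5P4Kalpha, substrate, compound and 5 microM ATP final, one hour at room temperature. Readout is ADP-Glo luminescence.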
ALOX12 inh = ALOX12 (human) lipoxygenase inhibition; Potency, µM (top dose mostly 108 µM), inactives show top-dose activity change, negative = inhibition, most hits filed as inhibitors; purified 12hLO, xylenol orange hydroperoxide absorbance; actives 1.1% (n = 580,000); also: potency is read from the fitted curve at half-maximal effect; % is scaled to controls: 0 for no effect and ±100 for the full control effect
Target sequence (P18054 whole entry, looked up): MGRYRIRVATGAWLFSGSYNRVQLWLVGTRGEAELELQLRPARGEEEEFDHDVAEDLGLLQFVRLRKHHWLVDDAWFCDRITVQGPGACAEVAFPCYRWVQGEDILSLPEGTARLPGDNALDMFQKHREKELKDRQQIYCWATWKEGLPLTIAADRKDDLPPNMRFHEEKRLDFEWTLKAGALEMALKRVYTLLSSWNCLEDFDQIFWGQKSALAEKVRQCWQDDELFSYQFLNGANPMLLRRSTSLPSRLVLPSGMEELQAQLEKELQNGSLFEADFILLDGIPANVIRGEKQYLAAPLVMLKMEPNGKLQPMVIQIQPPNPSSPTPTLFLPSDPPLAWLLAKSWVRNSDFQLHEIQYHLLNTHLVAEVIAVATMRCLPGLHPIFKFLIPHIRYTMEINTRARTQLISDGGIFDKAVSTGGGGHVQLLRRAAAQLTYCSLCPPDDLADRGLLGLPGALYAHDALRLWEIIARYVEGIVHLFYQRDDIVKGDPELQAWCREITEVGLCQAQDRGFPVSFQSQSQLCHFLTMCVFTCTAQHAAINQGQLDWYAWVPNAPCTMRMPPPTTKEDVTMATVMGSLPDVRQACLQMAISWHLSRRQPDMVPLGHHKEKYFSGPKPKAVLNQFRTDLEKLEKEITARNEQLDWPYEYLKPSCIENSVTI
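Hydroperoxide product was detected by ferrous iron/xylenol orange as the 573 to 405 nm absorbance ratio. Arachidonic acid at 40 uM (final) was turned over for 30 min at room temperature by 150 nM human 12hLO, pH 7.0 Hepes buffer, after 15 min compound preincubation.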
Pol iota inh = DNA polymerase iota (human) inhibition; Q9UNA4; AID 588590; actives 1% (n = 390,000); Pol iota fluorescent replication assay, 10 min; Potency, µM (doses to about 115 µM), inactives show at the top dose activity, negative = inhibition, actives largely listed as inhibitors; also: potency is read from the fitted curve at half-maximal effect
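Pol iota at 10 nM preincubated 15 min with compounds at room temperature; reaction started with fluorescent substrate, 50 nM final. Fluorescence read kinetically at 0 and 10 min; buffer-only wells as negative control.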
POLB inh = DNA polymerase beta (human) inhibition. Pol beta primer extension/strand displacement, fluorescence kinetic. P06746. AID 485314. actives 1.3% (n = 340,000). Potency, µM (highest dose often 114 µM), inactives show at the top dose activity change, negative = inhibition, hits mostly inhibitors; also: potency is read from the fitted curve at half-maximal effect; % is scaled to controls: 0 for no effect and ±100 for the full control effect
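Pol beta (10 nM) was preincubated with compound for 15 min at room temperature. The reaction was then started with 50 nM substrate and read immediately and after a further 10 min at room temperature.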
POLK inh = DNA polymerase kappa (human) inhibition; Potency, µM (titrated, usually from 107 µM), without a hit: top-dose activity, negative = inhibition, usual class: inhibitors; actives 0.53% (n = 400,000); AID 588579; purified Pol kappa, fluorescent DNA synthesis assay, 10 min; also: potency is read from the fitted curve at half-maximal effect; % is scaled to controls: 0 for no effect and ±100 for the full control effect
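First, compounds were pin-transferred onto 10 nM Pol kappa. After 15 min at room temperature, substrate was added to 50 nM final. Fluorescence was then measured kinetically at 0 and 10 min.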
* = called active by the depositor; u = inconclusive; x = no result shown; ! = a repeat was not active; [ ] = remark or other dose. Most compounds without a hit are left out; they make up all but 2.9% or so of the library. Unless noted, calls follow the shape of the dose curve; as a rule, active = well fitted inhibition curve with a large enough effect; inconclusive = small, poorly fitted or top-dose-only effect, or another doubt; inactive = no such curve, though single readings can be large or run the other way.

SMILES	POLH inh	PI5P4K alpha inh	ALOX12 inh	Pol iota inh	POLB inh	POLK inh
CCc1ccc(CCC(=O)NNc2cccc(Cl)c2)cc1	x	x	16µM*	x	x	x
Cc1nnc(SCC(=O)Nc2sc3c(c2C#N)CCCC3)[nH]c1=O	u	-52*	u	u	3%	-14%
Cc1ccc(-c2nc3ccccc3s2)cc1NC(=S)NC(=O)/C=C/c1ccco1	20µM*	-25	u	u	u	-7%
COc1ccccc1N1CCN(CC(=O)c2cc(C)n(C3CCS(=O)(=O)C3)c2C)CC1 (centres undefined)	x	x	-18%	x	x	x
CCc1c(O)nc(SCC(=O)NCc2ccco2)[nH]c1=O	-1%	-21	-4%	u	-4%	-28%
CN(C)c1ccc(C=c2c3cc(O)ccc3n3c2cc(-c2ccccc2)[n+]3C)cc1	u	-54*	u	50µM*	x	u
CC(C)COc1ccc(C(=O)N2CCC(c3nc4ccccc4o3)CC2)cc1	x	x	-1%	x	x	x
O=C(CCC(=O)N1CC=C(c2c[nH]c3ncccc23)CC1)c1ccc(F)cc1	x	x	-3%	x	x	x
COCCN=C1Sc2nc3c(C)cccc3cc2CN1Cc1ccco1	-9%	-28	32µM*	u	14%	-2%
Nc1nccnc1C(=O)NCc1ccc(N2CCCCC2)nc1	x	x	0%	x	x	x
Cc1ccc2ncnc(NCc3ccco3)c2c1	x	x	x	u	x	-18%
COc1ccc(-c2nc3ccc(C)cn3c2NCc2ccccc2)cc1SC1CCCCC1	45µM*	-16	x	22µM*	x	10%
NCCCC[C@@H]1NC(=O)[C@H](CCC(=O)O)NC(=O)c2cc([N+](=O)[O-])cc(I)c2SC[C@@H](C(=O)NCC(N)=O)NC1=O	-3%	-7	40µM*	u	14%	9%
Cn1cnnc1Sc1ccc(/C=C/C(=O)c2ccc(O)cc2)cc1[N+](=O)[O-]	50µM*	-30	-2%	u	39%	-10%
O=C(O)C1Cc2ccccc2CN1S(=O)(=O)c1ccc2ccccc2c1 (centres undefined)	5.6µM*	-14	u	u	-25%	-23%
CC(=O)Nc1c(C)noc1/C=C\c1ccc(C)c(S(=O)(=O)Nc2c(C)cccc2C)c1	x	x	2%	x	x	x
CCC(Sc1nc2ccsc2c(=O)n1Cc1ccc(C(=O)O)cc1)C(=O)Nc1ccc(C)c(Cl)c1 (centres undefined)	79µM*	-1	u	u	u	-30%
O=C(OCc1cc(=O)n2nc(-c3cccs3)sc2n1)c1ccc(Cl)cc1	u	x	-3%	u	32µM*	-34%
O=C(CSc1ccc2ccccc2c1)c1ccc2c(c1)CCC2	x	x	35µM*	x	x	x
Cc1c(Cc2ccccc2)c(=O)oc2cc(OCCC(C)C)ccc12	x	x	6%	x	x	x
CC(C)c1ccc(OCc2cc(=O)n3c(-c4ccccc4)csc3n2)cc1	u	x	-1%	u	20µM*	-24%
CC1=C(C(=O)OC(C)C)[C@@H](c2ccc(C)o2)NC(=O)N1	1.1µM*	-9	-4%	-22%	13%	-6%
Cc1cc(C(=O)OCC(=O)NCC(C)C)c2ccccc2n1	x	x	-1%	x	x	x
CC(C)CNC(=O)c1cc(-c2cccs2)nc2ccccc12	x	x	-7%	x	x	x
O=Cc1cccc2c1OCCO2	x	x	7.1µM*	x	x	x
SMILES	POLH inh	PI5P4K alpha inh	ALOX12 inh	Pol iota inh	POLB inh	POLK inh
CC(C)N1CCCC(CNC(=O)CCc2c[nH]c3ccccc23)C1 (centres undefined)	x	x	43%	x	x	x
Cc1nnc(Nc2ccc(Cl)cc2)s1	0%	9	64%	162%	7%	-7%
NS(=O)(=O)c1ccc(NCCCn2ccnc2)c([N+](=O)[O-])c1	-1%	3	0%	153%	0%	-21%
CCOc1cc(NC(=S)NCC2CCCO2)c(OCC)cc1NC(=O)c1ccccc1C (centres undefined)	-12%	6	-32%	-7%	-3%	-2%
Cc1ccc(-c2cc(C(=O)O)c3cc(Br)ccc3n2)s1	-2%	0	-18%	11%	2%	-12%
COc1ccc(C(=O)C(C)n2cnc3c2c(=O)n(C)c(=O)n3C)cc1 (centres undefined)	x	x	-18%	x	x	x
Cc1cc(Cl)ccc1OCCCc1n[nH]c(=S)n1C	x	x	22µM*	x	x	x
COc1cc2c(cc1OC)C(C[C@H]1CN(C(=O)c3ccco3)CC[C@H]1CC(=O)O)=NCC2	x	x	56µM*	x	x	x
O=c1cc(-c2ccncc2)oc2c1ccc1ccccc12	-5%	8	0%	56%	u	-6%
Cc1nnc(N/N=C\c2ccc(-c3cccc(C(=O)O)c3)o2)n1N	u	u	u	2.5µM*	u	u
CC(C)(C)OC(=O)Nc1ccc(C(=O)NCC(c2ccco2)N2CCCCC2)cc1 (centres undefined)	x	x	-1%	x	x	x
O=C(CSc1nncs1)NC(=O)NCc1ccco1	2%	7	-9%	u	u	-11%
COCCCNC1=C(Cl)C(=O)c2ccccc2C1=O	-3%	-22	-36%	-8%	-20%	-7%
CCN(CC(=O)Nc1c(F)cccc1F)C(=O)C1CC(=O)N(Cc2ccccc2)C1 (centres undefined)	x	x	1%	x	x	x
COc1cccc(NS(=O)(=O)c2ccc3[nH]cc(C(=O)NC(C)c4ccccc4)c(=O)c3c2)c1 (centres undefined)	u	x	u	89µM*	40µM*	u
COc1ccc(-c2onc3ccc(C(=O)/C=C/N(C)C)cc23)cc1	u	-78*	35µM*	u	u	u
O=C(COc1ccc2ccccc2c1)NNC(=O)c1ccc([N+](=O)[O-])cc1	79µM*	-9	-16%	u	8.9µM*	-20%
O=C(COc1ccc(Cl)cc1Cl)c1ccccc1	x	x	-24%	x	x	x
CCCCC[C@H](O)C/C=C1/C(=O)C=C[C@@H]1C/C=C\CCCC(=O)O	x	x	x	x	x	-5%[19.4 µM]
COc1ccc(C2=NOC(C(=O)Nc3cc(Br)ccc3O)C2)cc1OC (centres undefined)	2%	x	10µM*	-15%[58.9 µM]	-10%	-8%
COc1ccc(/C=C(/NC(=O)c2ccc(Br)o2)C(=O)Nc2cccc(C(=O)O)c2)cc1	-4%	-19	-8%	x	x	x
O=C(Nc1cccc(C(=O)O)c1)/C(=C\c1ccco1)NC(=O)c1ccccc1	u	u	u	u	16%	-30%
COc1ccc(C(=O)CSc2nnc3c(=O)n(-c4ccc(C(C)C)cc4)ccn23)cc1OC	x	x	-4%	x	x	x
Cc1ccc(SCCN2CCN(C)CC2)cc1	1%	-2	40µM*	-13%	96%	-13%

Screens: PubChem, National Center for Advancing Translational Sciences (NCATS)
